Reference: PubChem BioAssay (Tox21)
Several values for one entry are separate records, joined by “and”; a condition that tells them apart may be missing. Equal entries are not always repeated. Inconclusive results are not listed. Where a structure was tested more than once in an assay, its records may differ in their call. Activity calls are given as the source filed them. Calls come from the whole dose curve; as a rule, active = well fitted curve in the direction sought with a large enough effect in the repeat runs; inconclusive = weak or mixed curves; inactive = no such curve, though single readings can be large; an effect the other way counts as inactive or inconclusive.

Tests used:
[1] = Caspase-3/7 induction in CHO-K1 cells by small molecules, qHTS cell viability counter screen (AID 1346979); note: nearly all actives have a fitted effect of over 35% in size; note: potency is the fitted concentration of half-maximal effect
In short: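 Cells (CHO-K1, wild type) are plated at 1,500 per well and incubated 5hr. Test compounds in DMSO are then pinned in, followed by 16hr at 37C and 5% CO2. Viability is read by CellTiter-Fluor fluorescence after 1hr.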

[2] = Caspase-3/7 induction in CHO-K1 cells by small molecules, qHTS assay (AID 1346980); note: nearly all actives have a fitted effect of over 15% in size; note: potency is the fitted concentration of half-maximal effect
In short: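 Wild-type cells were seeded at 1,500 per well and settled 5 hr at 37 C, 5% CO2, then exposed to DMSO-dissolved compounds for 17 hr. Caspase-Glo 3/7 reagent was added, and luminescence was read after 30min at room temperature.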

[3] = Caspase-3/7 induction in HepG2 cells by small molecules, qHTS cell viability counter screen (AID 1346981); note: nearly all actives have a fitted effect of over 30% in size; note: potency is the fitted concentration of half-maximal effect; for activity change, negative = cytotoxicity: series mostly up to about 92 µM
In short: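 HepG2, WT, 2,000 cells/well; 5 hr pre-incubation 37 C/5% CO2; compound pin-transferred from DMSO; 16 hr exposure; CellTiter-Fluor, 1 hr; fluorescence read.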

[4] = target: Nuclear receptor subfamily 1 group I member 2 (Homo sapiens) (UniProt O75469); assay: Human pregnane X receptor (PXR) small molecule agonists, qHTS assay (AID 1346982); note: nearly all actives have a fitted effect of over 35% in size; note: potency is the fitted concentration of half-maximal effect
In short: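 Luciferase signal from ONE-Glo (30 min, room temperature) measured activation of hPXR-driven CYP3A4 reporter expression in PXR-Luc HepG2 cells treated with compounds for 24 hr at 37 C.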

[5] = target: Nuclear receptor subfamily 1 group I member 2 (Homo sapiens) (UniProt O75469); assay: CYP3A4 induction through human pregnane X receptor (PXR) by small molecules, qHTS assay (AID 1346984); note: nearly all actives have a fitted effect of over 40% in size
In short: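 Luminescence readout: luciferase signal after One-Glo (30 min, room temperature), following 3 h at 37C with 3uM final Luciferin-IPA P450 substrate. Cells were DPX-2 (HepG2, PXR/CYP3A4-luc co-transfected) dosed for 24 h.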

[6] = target: Nuclear receptor subfamily 1 group I member 2 (Homo sapiens) (UniProt O75469); assay: Human pregnane X receptor (PXR) activation by small molecules, qHTS assay (AID 1346985); note: nearly all actives have a fitted effect of over 40% in size; note: potency is the fitted concentration of half-maximal effect
In short: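 DPX-2 cells (HepG2 co-transfected with a PXR response element and a CYP3A4-promoter luciferase construct) were seeded at 2,000 per well, rested 5 hr at 37C, then exposed to DMSO-dissolved compounds for 24 hr. Activation was read as luciferase luminescence.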

[7] = target: Cytochrome P450 2D6 (Homo sapiens) (UniProt P10635); assay: Cytochrome P450 Family 2 Subfamily D Member 6 (CYP2D6) small molecule antagonists: luciferase reporter qHTS assay (AID 1671196); note: nearly all actives have a fitted effect of over 50% in size; note: potency is the fitted concentration of half-maximal effect; for activity change, negative = inhibition: series mostly up to about 120 µM
In short: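 Read-out is luminescence from luciferin formed by CYP2D6 turnover of a proluciferin substrate, recorded as relative luminescence units. Reactions ran 1 h at room temperature after NADPH regeneration solution was added.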

[8] = target: Cytochrome P450 2C19 (Homo sapiens) (UniProt P33261); assay: Cytochrome P450 Family 2 Subfamily C Member 19 (CYP2C19) small molecule antagonists: luciferase reporter qHTS assay (AID 1671197); note: nearly all actives have a fitted effect of over 65% in size; note: potency is the fitted concentration of half-maximal effect; for activity change, negative = inhibition: series mostly up to about 120 µM
In short: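 P450-Glo CYP2C19 screening system; proluciferin substrate; DMSO compound stocks; 10 min RT preincubation; NADPH regeneration, 1 h at 37C; luciferin detection reagent, 20 min RT; luminescence as RLU.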

[9] = target: Cytochrome P450 1A2 (Homo sapiens) (UniProt P05177); assay: Cytochrome P450 Family 1 Subfamily A Member 2 (CYP1A2) small molecule antagonists: luciferase reporter qHTS assay (AID 1671199); note: nearly all actives have a fitted effect of over 50% in size; note: potency is the fitted concentration of half-maximal effect; for activity change, negative = inhibition: series mostly up to about 120 µM
In short: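 P450-Glo CYP1A2, 1536-well qHTS: enzyme/proluciferin substrate + cpd (DMSO), 10 min RT; NADPH regen, 1 h RT; detection reagent, 20 min; luminescence, RLU.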

[10] = target: Voltage-gated inwardly rectifying potassium channel KCNH2 (Homo sapiens) (UniProt Q12809); assay: Human Ether-a-go-go-Related Gene (hERG) channel small molecule antagonists: fluorescence cell-based qHTS assay (AID 1671200); note: nearly all actives have a fitted effect of over 50% in size; note: potency is the fitted concentration of half-maximal effect;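 for activity change, negative = inhibition: hERG-expressing U2OS cells given a thallium stimulus after FluxOR II dye loading; series mostly up to about 77 µM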
In short: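 Channel function was assessed by thallium flux. Cells seeded the previous day and kept at 37 C took up FluxOR II dye over 1 h in the dark at room temperature, then sat another 10 min before stimulation.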

[11] = target: Nuclear receptor subfamily 1 group I member 2 (Rattus norvegicus) (UniProt Q9R1A7); assay: Rat pregnane X receptor (rPXR) activation by small molecules, qHTS assay (AID 1346983); conditions: rPXR luciferase reporter cells, One-Glo luminescence, 24 h; stronger effect = higher value; note: nearly all actives have a fitted effect of over 20% in size
In short: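 Cell-based rPXR luciferase reporter assay, 2,000 cells per well, rested 5hr at 37 C before compound addition in DMSO, then 24 hr at 37 C. One-Glo reagent was added and luminescence read after 30 min at room temperature.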

[12] = target: Cytochrome P450 2C9 (Homo sapiens) (UniProt P11712); assay: Cytochrome P450 Family 2 Subfamily C Member 9 (CYP2C9) small molecule antagonists: luciferase reporter qHTS assay (AID 1671198); note: series mostly up to about 120 µM; nearly all actives have a fitted effect of over 50% in size
In short: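 CYP2C9 activity was measured with a P450-Glo proluciferin substrate. Enzyme–substrate mix was held with compound for 10 min at room temperature, then NADPH regeneration solution was added for 1 h at 37C. Luciferin product was read as luminescence.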

[13] = target: Cytochrome P450 3A4 (Homo sapiens) (UniProt P08684); assay: Cytochrome P450 Family 3 Subfamily A Member 4 (CYP3A4) small molecule antagonists: luciferase reporter qHTS assay (AID 1671201)
In short: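 Compounds in DMSO were pin-transferred onto CYP3A4 enzyme-substrate mix and held 10 min at room temperature. NADPH regenerating solution started the reaction for 1 h; luciferin detection reagent stopped it, and luminescence was read after 20 min.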
% is set by controls: 0 for no effect and ±100 for the full control effect.

Voltage-gated inwardly rectifying potassium channel KCNH2 (Homo sapiens), sequence (Q12809 whole entry, looked up): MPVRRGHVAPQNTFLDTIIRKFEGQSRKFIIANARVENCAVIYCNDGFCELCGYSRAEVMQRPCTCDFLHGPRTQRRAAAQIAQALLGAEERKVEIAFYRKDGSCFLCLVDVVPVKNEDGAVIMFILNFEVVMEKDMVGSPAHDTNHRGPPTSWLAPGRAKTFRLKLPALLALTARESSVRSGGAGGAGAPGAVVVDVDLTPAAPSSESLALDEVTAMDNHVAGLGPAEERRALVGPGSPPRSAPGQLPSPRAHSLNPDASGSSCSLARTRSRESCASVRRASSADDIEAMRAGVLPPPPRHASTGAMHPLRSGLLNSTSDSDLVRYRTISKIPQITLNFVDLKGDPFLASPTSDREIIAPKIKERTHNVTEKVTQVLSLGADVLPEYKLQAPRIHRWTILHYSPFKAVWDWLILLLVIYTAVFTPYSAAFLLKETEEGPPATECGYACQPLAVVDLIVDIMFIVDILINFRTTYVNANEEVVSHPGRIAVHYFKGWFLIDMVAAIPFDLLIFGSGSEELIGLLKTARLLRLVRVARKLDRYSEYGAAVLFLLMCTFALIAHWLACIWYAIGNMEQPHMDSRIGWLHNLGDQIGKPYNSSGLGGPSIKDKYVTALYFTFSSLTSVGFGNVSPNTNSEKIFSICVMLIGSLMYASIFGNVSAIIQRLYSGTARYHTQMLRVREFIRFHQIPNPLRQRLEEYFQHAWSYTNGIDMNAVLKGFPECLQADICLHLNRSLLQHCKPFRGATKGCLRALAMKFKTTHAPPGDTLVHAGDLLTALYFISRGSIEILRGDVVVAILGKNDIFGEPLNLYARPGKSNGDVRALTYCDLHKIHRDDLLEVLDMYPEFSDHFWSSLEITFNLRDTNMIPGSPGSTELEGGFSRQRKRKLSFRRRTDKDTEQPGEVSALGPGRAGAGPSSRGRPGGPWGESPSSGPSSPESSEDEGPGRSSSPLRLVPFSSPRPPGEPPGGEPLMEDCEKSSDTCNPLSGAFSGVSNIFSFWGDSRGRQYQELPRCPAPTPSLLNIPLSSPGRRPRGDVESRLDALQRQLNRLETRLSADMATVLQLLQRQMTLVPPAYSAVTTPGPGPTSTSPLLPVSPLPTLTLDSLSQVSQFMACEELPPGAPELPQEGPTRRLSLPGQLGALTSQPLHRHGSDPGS
Cytochrome P450 2D6 (Homo sapiens), sequence (P10635 whole entry, looked up): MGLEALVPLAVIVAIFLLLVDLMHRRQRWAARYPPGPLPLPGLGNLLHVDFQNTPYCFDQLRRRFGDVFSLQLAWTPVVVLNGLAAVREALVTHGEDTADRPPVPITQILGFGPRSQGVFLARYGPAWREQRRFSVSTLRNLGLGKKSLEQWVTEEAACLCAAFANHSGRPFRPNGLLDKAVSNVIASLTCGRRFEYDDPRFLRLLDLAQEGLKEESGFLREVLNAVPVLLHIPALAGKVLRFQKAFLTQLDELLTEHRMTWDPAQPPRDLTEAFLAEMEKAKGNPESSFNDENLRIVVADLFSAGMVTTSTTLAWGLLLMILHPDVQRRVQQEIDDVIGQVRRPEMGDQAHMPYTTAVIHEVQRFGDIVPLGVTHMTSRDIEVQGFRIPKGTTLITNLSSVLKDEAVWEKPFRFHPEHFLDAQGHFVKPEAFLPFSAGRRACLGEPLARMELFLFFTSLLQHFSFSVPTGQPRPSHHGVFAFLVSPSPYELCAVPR
Cytochrome P450 3A4 (Homo sapiens), sequence (P08684 whole entry, looked up): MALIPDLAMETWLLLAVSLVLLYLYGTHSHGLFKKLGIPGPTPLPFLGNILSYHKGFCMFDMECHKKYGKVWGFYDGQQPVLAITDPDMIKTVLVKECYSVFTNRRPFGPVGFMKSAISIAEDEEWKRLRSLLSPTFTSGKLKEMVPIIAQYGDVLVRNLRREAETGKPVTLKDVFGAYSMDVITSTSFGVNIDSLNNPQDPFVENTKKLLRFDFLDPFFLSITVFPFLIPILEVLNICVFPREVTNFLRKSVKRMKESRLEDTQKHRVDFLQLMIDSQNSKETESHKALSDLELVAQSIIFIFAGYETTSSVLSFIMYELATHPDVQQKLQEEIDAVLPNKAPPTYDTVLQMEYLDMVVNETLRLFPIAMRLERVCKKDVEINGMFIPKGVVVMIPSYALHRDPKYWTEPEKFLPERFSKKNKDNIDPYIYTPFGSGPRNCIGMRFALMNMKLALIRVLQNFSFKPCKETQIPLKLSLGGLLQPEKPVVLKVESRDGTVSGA
Nuclear receptor subfamily 1 group I member 2 (Rattus norvegicus), sequence (Q9R1A7 whole entry, looked up): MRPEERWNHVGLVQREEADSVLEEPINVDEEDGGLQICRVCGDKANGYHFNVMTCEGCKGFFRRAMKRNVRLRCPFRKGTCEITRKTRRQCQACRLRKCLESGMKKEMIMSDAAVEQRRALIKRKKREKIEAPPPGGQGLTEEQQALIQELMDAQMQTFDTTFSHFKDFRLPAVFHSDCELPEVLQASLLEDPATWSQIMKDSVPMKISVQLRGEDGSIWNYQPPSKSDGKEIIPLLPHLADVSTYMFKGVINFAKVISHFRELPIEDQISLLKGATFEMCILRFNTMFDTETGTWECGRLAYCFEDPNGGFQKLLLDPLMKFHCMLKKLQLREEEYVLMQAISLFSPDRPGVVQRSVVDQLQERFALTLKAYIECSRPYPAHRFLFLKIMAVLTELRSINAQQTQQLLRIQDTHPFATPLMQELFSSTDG
Cytochrome P450 2C9 (Homo sapiens), sequence (P11712 whole entry, looked up): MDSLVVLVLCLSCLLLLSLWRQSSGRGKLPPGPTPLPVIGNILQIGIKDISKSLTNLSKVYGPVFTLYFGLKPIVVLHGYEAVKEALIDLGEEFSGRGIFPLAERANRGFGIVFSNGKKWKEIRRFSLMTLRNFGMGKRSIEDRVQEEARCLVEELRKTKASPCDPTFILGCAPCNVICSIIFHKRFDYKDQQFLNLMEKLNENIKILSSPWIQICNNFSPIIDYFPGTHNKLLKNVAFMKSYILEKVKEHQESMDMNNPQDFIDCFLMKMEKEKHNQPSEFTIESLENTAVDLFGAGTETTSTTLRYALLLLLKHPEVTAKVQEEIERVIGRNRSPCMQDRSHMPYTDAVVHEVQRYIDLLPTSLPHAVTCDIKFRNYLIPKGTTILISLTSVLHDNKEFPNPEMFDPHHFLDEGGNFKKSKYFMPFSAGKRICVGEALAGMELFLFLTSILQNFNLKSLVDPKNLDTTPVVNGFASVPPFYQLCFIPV
Nuclear receptor subfamily 1 group I member 2 (Homo sapiens), sequence (O75469 whole entry, looked up): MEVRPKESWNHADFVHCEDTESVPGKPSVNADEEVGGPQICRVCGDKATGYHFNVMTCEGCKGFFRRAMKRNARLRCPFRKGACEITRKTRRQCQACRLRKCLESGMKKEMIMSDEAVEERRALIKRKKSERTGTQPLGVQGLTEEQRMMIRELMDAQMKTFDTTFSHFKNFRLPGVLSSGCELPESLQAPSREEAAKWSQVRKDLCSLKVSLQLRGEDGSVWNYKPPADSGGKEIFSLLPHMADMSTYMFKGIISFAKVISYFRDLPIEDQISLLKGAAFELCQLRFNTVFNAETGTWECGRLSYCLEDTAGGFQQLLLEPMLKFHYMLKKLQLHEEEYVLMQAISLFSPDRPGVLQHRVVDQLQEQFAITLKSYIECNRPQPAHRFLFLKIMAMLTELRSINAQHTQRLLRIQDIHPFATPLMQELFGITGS
Cytochrome P450 2C19 (Homo sapiens), sequence (P33261 whole entry, looked up): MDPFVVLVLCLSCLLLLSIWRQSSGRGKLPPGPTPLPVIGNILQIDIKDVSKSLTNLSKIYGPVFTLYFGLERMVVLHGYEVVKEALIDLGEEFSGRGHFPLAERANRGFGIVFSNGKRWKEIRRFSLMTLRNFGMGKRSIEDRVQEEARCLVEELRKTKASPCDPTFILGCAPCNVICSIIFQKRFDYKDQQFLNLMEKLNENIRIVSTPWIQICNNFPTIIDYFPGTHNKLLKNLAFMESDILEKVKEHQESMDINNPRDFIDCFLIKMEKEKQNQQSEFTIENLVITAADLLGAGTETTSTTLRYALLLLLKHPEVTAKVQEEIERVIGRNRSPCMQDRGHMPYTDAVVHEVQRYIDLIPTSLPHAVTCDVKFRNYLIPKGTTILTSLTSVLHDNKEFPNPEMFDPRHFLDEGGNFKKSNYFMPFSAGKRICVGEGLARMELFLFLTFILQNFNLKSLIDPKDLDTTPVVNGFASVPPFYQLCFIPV
Cytochrome P450 1A2 (Homo sapiens), sequence (P05177 whole entry, looked up): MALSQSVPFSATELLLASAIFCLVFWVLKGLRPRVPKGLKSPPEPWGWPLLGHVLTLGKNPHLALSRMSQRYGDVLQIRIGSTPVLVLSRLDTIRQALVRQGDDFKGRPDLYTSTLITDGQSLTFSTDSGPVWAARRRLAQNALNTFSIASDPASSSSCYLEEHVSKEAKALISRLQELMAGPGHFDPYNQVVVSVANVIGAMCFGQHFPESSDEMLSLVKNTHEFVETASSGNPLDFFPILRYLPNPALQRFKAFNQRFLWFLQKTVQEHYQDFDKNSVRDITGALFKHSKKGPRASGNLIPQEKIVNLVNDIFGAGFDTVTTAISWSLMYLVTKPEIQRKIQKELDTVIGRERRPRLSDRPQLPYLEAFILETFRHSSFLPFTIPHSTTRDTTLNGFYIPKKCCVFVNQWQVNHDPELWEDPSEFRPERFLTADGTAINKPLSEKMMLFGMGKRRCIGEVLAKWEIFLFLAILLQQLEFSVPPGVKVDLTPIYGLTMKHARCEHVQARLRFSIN

CC(=O)O[C@]1(C(C)=O)CC[C@H]2[C@@H]3C[C@H](C)C4=CC(=O)CC[C@]4(C)[C@H]3CC[C@@]21C
active: Potency [4] 5.44 µM | Potency [6] 1.58 µM | Potency [8] 15.9 µM
inactive: Potency [1] | Potency [2] | Potency [3] | Potency [5] | Potency [7] | Potency [9] | Potency [10]

CCN(CC)C(=O)Nc1ccc(OCC(O)CNC(C)(C)C)c(C(C)=O)c1 (centres undefined)
inactive: Potency [1] | Potency [2] | Potency [3] | Potency [4] | max activation [11] 1.62% | Potency [5] | Potency [6] | Potency [8] | Potency [12] | Potency [9] | Potency [10] | Potency [13]

CN(C)c1ccc(C(=C2C=CC(=[N+](C)C)C=C2)c2ccccc2)cc1
inactive: max activation [11] 11.8% | Potency [6]
active: Potency [1] 596 nM [middle of 4 runs] | Potency [2] 5.96 µM and 3.35 µM | Potency [3] 19.3 µM and 13.3 µM and 23.7 µM | Potency [4] 1.72 µM and 2.11 µM and 1.33 µM | Potency [7] 7.97 µM and 13.8 µM and 15.5 µM | Potency [9] 15.9 µM and 13.8 µM | Potency [10] 4.25 µM [middle of 4 runs]

COc1ccc(Cc2cnc(N)nc2N)cc1OC
inactive: Potency [1] | Potency [2] | Potency [3] | Potency [4] | max activation [11] 10.3% | Potency [5] | Potency [6] | Potency [7] | Potency [8] | Potency [12] | Potency [9] | Potency [10] | Potency [13]

N[C@@H]1CONC1=O
inactive: Potency [1] | Potency [2] | Potency [3] | Potency [4] | max activation [11] -2.48% | Potency [5] | Potency [6] | Potency [7] | Potency [8] | Potency [12] | Potency [9] | Potency [10] | Potency [13]

COc1ccc(CCN2CCC(Nc3nc4ccccc4n3Cc3ccc(F)cc3)CC2)cc1
active: Potency [1] 7.86 µM and 23.7 µM | Potency [2] 11.1 µM | Potency [3] 8.82 µM and 29.8 µM

c1cnc2cc3c(cc2n1)C1CNCC3C1
inactive: Potency [1] | Potency [2] | Potency [3] | Potency [4] | Potency [7] | Potency [8] | Potency [12] | Potency [9] | Potency [10]

CCCCCCCCCCCCCCCCCl
inactive: activity change, negative = cytotoxicity [1] -2.27% [at 19 µM] | caspase-3/7 activation [2] -1.24% [at 19 µM] | activity change, negative = cytotoxicity [3] -0.832% [at 19 µM] | activation [4] -2.47% [at 19 µM] | activity change, negative = inhibition [7] 0.322% [at 23.6 µM] | activity change, negative = inhibition [8] -0.542% [at 23.6 µM] | activity change, negative = inhibition [12] 1.72% [at 23.6 µM] | Potency [9] | activity change, negative = inhibition [10] -0.466% [at 15.8 µM] | activity change, negative = inhibition [13] 3.48% [at 23.6 µM]

OCC(CO)N[C@H]1C[C@](O)(CO)[C@@H](O)[C@H](O)[C@H]1O
inactive: Potency [1] | Potency [2] | Potency [3] | Potency [4] | max activation [11] -3.54% | Potency [5] | Potency [6] | Potency [7] | Potency [8] | Potency [12] | Potency [9] | Potency [10] | Potency [13]

CN(C)c1ccc2nc3ccc(=[N+](C)C)cc-3sc2c1
active: Potency [1] 5.87 µM and 24.3 µM and 5.96 µM | Potency [3] 10.4 µM and 27.3 µM and 23.7 µM | Potency [6] 3.16 µM
inactive: Potency [2] | Potency [4] | max activation [11] -8.38% | Potency [5] | Potency [10]

CC[C@H]1CN2CCc3cc(OC)c(OC)cc3[C@@H]2C[C@@H]1C[C@H]1NCCc2cc(OC)c(OC)cc21
inactive: max activation [11] -15.9% | Potency [5] | Potency [6] | Potency [12] | Potency [9]
active: Potency [1] 27.4 nM and 13.3 nM | Potency [3] 48.7 nM and 16.8 nM | Potency [4] 19.4 nM and 8.4 nM | Potency [7] 40.1 µM
30.7 µM (active) and inactive: Potency [2]

COC(c1ccccc1)(c1ccccc1)[C@H](Oc1nc(C)cc(C)n1)C(=O)O
inactive: Potency [1] | Potency [2] | Potency [3] | Potency [4] | max activation [11] -2.41% | Potency [5] | Potency [7] | Potency [8] | Potency [10]
active: Potency [6] 10 µM | Potency [9] 17.4 µM

CCC(C)(Oc1ccc(C2(c3ccc(OC(C)(CC)C(=O)O)cc3)CCCCC2)cc1)C(=O)O (centres undefined)
inactive: Potency [1] | Potency [2] | Potency [3] | Potency [4] | max activation [11] -0.804% | Potency [5] | Potency [6] | Potency [7] | Potency [8] | Potency [12] | Potency [9] | Potency [10] | Potency [13]

O=C1NCC2(CCN(CCc3ccccc3)CC2)O1
active: Potency [7] 13.8 µM
inactive: Potency [1] | Potency [2] | Potency [3] | Potency [4] | max activation [11] -2.2% | Potency [5] | Potency [6] | Potency [8] | Potency [9] | Potency [10] | Potency [13]

COc1nc(C)nc(Cl)c1NC1=NCCN1
inactive: Potency [1] | Potency [2] | Potency [3] | Potency [4] | max activation [11] -0.617% | Potency [5] | Potency [6] | Potency [7] | Potency [8] | Potency [12] | Potency [9] | Potency [10] | Potency [13]
